# Several values for one entry are separate records, joined by “and”; a condition that tells them apart may be missing. Equal values may be shown once. Records with an inconclusive call do not appear. Entries that show only a call come without a potency. Activity calls are given as the source filed them. Unless noted, calls come from the whole dose curve; as a rule, active = well fitted curve in the direction sought with a large enough effect; inconclusive = small, poorly fitted or top-dose-only effect, or another doubt; inactive = no such curve, though single readings can be large; an effect the other way counts as inactive or inconclusive.
# Target: Cytochrome P450 2C9 (Homo sapiens) (UniProt P11712)
# Sequence (P11712 whole entry, looked up): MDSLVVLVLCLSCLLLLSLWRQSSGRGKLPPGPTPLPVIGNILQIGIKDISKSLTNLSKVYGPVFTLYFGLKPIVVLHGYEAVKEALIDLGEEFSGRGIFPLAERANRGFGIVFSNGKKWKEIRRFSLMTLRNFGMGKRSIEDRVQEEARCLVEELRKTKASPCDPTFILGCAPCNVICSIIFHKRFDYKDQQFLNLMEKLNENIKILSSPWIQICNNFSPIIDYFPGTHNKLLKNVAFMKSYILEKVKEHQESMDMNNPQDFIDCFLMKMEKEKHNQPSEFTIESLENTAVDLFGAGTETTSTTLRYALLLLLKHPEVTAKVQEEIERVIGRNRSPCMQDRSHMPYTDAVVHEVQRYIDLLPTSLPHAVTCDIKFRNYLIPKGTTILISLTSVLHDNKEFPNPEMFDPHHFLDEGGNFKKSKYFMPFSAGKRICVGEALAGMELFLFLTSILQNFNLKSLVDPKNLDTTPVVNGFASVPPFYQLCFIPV
# Assay: Cytochrome P450 family 2 subfamily C member 9 (CYP2C9) small molecule antagonists: luciferase biochemical (cell-free) qHTS assay (AID 1645842; active = well fitted curve in the direction sought with a large enough effect in the repeat runs; an effect the other way counts as inactive or inconclusive; note: nearly all actives have a fitted effect of over 55% in size; note: potency is the fitted concentration of half-maximal effect)
# Details: P450-Glo CYP2C9 enzyme assay, luciferin luminescence; series mostly up to 57.4 µM
# Method in brief: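 Luminescence, after 20 min with luciferin detection reagent, reflected CYP2C9 turnover during a 1 h NADPH-driven reaction at 37C. Enzyme-substrate mix contained 0.4% bovine serum albumin and was preincubated with compound 10 min at room temperature.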
row,Compound,Potency
1,OCCOCCOCCO,inactive
2,CC[C@H]1OC(=O)[C@H](C)[C@@H](O[C@H]2C[C@@](C)(OC)[C@@H](O)[C@H](C)O2)[C@H](C)[C@@H](O[C@@H]2O[C@H](C)C[C@H](N(C)C)[C@H]2O)[C@](C)(O)C[C@@H](C)CN(C)[C@H](C)[C@@H](O)[C@]1(C)O,inactive
3,CCOC(=O)[C@@H](N)CS,10.7 µM (active)
4,C/C=C/C=C/C(=O)O,inactive
5,C=C1[C@H](CO)[C@@H](O)C[C@@H]1n1cnc2c(=O)[nH]c(N)nc21,inactive
6,CC1(O)CCC(C(C)(C)O)CC1 (stereo not drawn),inactive
7,CCN(CC)C(=O)c1cccnc1,inactive

# System: not listed separately
# Assay: Primary qHTS for inhibitors of nuclear receptor binding SET domain protein 2 (NSD2) in an isogenic RCH-ACV NSD2 p.E1099K mutant (9B) (AID 1645876); note: nearly all actives have a fitted effect of over 70% in size; note: potency is the fitted concentration of half-maximal effect
# Details: RCH-ACV NSD2 E1099K (9B) viability, CellTiter-Glo, 72 h; series mostly up to 44.9 µM
row,Compound,Potency
1,CO[C@H]1C[C@@H]2CC[C@@H](C)[C@@](O)(O2)C(=O)C(=O)N2CCCC[C@H]2C(=O)O[C@H]([C@H](C)C[C@@H]2CC[C@@H](OC(=O)C(C)(CO)CO)[C@H](OC)C2)CC(=O)[C@H](C)/C=C(\C)[C@@H](O)[C@@H](OC)C(=O)[C@H](C)C[C@H](C)/C=C/C=C/C=C/1C,204 nM (active)
2,C[C@H]1O[C@@H](O[C@H]2[C@@H](O)C[C@H](O[C@H]3[C@@H](O)C[C@H](O[C@H]4CC[C@@]5(C)[C@H](CC[C@@H]6[C@@H]5C[C@@H](O)[C@]5(C)[C@@H](C7=CC(=O)OC7)CC[C@]65O)C4)O[C@@H]3C)O[C@@H]2C)C[C@H](O)[C@@H]1O,40.9 nM (active) and 66.1 nM (active)
3,CC(=O)NCCCS(=O)(=O)O,inactive
4,CC(C)Cc1ccc([C@@H](C)C(=O)NS(C)(=O)=O)cc1,inactive
5,CC[C@H]1OC(=O)[C@H](C)[C@@H](O[C@H]2C[C@@](C)(OC)[C@@H](O)[C@H](C)O2)[C@H](C)[C@@H](O[C@@H]2O[C@H](C)C[C@H](N(C)C)[C@H]2O)[C@](C)(O)C[C@@H](C)CN(C)[C@H](C)[C@@H](O)[C@]1(C)O,inactive
6,CN[C@@H]1[C@@H](O)[C@@H](O[C@@H]2[C@@H](O)[C@H](O[C@H]3O[C@H](CN)[C@@H](O)[C@H](O)[C@H]3O)[C@@H](N)C[C@H]2NC(=O)C(O)CN)OC[C@]1(C)O (stereo partly drawn),inactive
7,C=C1[C@H](CO)[C@@H](O)C[C@@H]1n1cnc2c(=O)[nH]c(N)nc21,inactive
8,CN(C)CCOc1ccc(/C(=C(/CCCl)c2ccccc2)c2ccccc2)cc1,inactive

# System: not listed separately
# Assay: Primary qHTS for inhibitors of nuclear receptor binding SET domain protein 2 (NSD2) in an RCH-ACV wild type WT cells (2C) (AID 1645877); note: nearly all actives have a fitted effect of over 70% in size; note: potency is the fitted concentration of half-maximal effect
# Details: RCH-ACV (leukaemia line) NSD2 WT (2C) viability, CellTiter-Glo, 72 h; series mostly up to 44.9 µM
row,Compound,Potency
1,CC(C)(C)c1ccc(CN2CCN(C(c3ccccc3)c3ccc(Cl)cc3)CC2)cc1 (stereo not drawn),inactive
2,CO[C@H]1C[C@@H]2CC[C@@H](C)[C@@](O)(O2)C(=O)C(=O)N2CCCC[C@H]2C(=O)O[C@H]([C@H](C)C[C@@H]2CC[C@@H](OC(=O)C(C)(CO)CO)[C@H](OC)C2)CC(=O)[C@H](C)/C=C(\C)[C@@H](O)[C@@H](OC)C(=O)[C@H](C)C[C@H](C)/C=C/C=C/C=C/1C,574 nM (active)
3,C[C@H]1O[C@@H](O[C@H]2[C@@H](O)C[C@H](O[C@H]3[C@@H](O)C[C@H](O[C@H]4CC[C@@]5(C)[C@H](CC[C@@H]6[C@@H]5C[C@@H](O)[C@]5(C)[C@@H](C7=CC(=O)OC7)CC[C@]65O)C4)O[C@@H]3C)O[C@@H]2C)C[C@H](O)[C@@H]1O,51.5 nM (active) and 118 nM (active)
4,C=C1CC[C@H](O)CC1=C/C=C1\CCC[C@]2(C)[C@@H]([C@H](C)/C=C/[C@H](C)C(C)C)CC[C@@H]12,20500 nM (active)
5,CC(=O)NCCCS(=O)(=O)O,inactive
6,CC(C)Cc1ccc([C@@H](C)C(=O)NS(C)(=O)=O)cc1,inactive
7,C[C@]12CC[C@@H]3c4ccc(OC(=O)c5ccccc5)cc4CC[C@H]3[C@@H]1CC[C@@H]2O,inactive
8,CC[C@H]1OC(=O)[C@H](C)[C@@H](O[C@H]2C[C@@](C)(OC)[C@@H](O)[C@H](C)O2)[C@H](C)[C@@H](O[C@@H]2O[C@H](C)C[C@H](N(C)C)[C@H]2O)[C@](C)(O)C[C@@H](C)CN(C)[C@H](C)[C@@H](O)[C@]1(C)O,inactive
9,C=C1[C@H](CO)[C@@H](O)C[C@@H]1n1cnc2c(=O)[nH]c(N)nc21,inactive

# System: not listed separately
# Assay: NCATS anti-infectives library activity on HEK293 viability as a counter-qHTS vs the C. elegans viability qHTS (AID 1745854)
# Details: HEK293 viability counter-screen; series mostly up to 41.8 µM
# Method in brief: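 HEK293 cells, 1500 per well, exposed 24 hr at 37C in 5% CO2 to compounds in a 1:5 titration, up to 41.7 uM final. Viability read as CellTiter-Glo luminescence after 10 min at room temperature.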
row,Compound,outcome
1,Nc1nccs1,inactive
2,Nc1nc(=O)n([C@@H]2CS[C@H](CO)O2)cc1F,inactive
3,CC[C@H]1OC(=O)[C@H](C)[C@@H](O[C@H]2C[C@@](C)(OC)[C@@H](O)[C@H](C)O2)[C@H](C)[C@@H](O[C@@H]2O[C@H](C)C[C@H](N(C)C)[C@H]2O)[C@](C)(O)C[C@@H](C)CN(C)[C@H](C)[C@@H](O)[C@]1(C)O,inactive
4,C=C1[C@H](CO)[C@@H](O)C[C@@H]1n1cnc2c(=O)[nH]c(N)nc21,inactive

# From PubChem BioAssay (NCATS)
